Hits are enriched below; roughly 1.3% of the tested compounds scored in any of these assays.
CIT2-GFP yeast: modulators of CIT2-GFP expression in yeast, primary screen, S. cerevisiae, GFP fusion, multiplex flow cytometry, MLPCN library | GFP response vs DMSO, % at 10 µM | S. cerevisiae CIT2-GFP strain, 3 h; 100 means same as DMSO wells | 320,000 tested, 0.065% active | AID 2029, 2009;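 active means GFP response relative to DMSO above a set limit, near the screen mean plus 3 SD, cut at about 150% in these data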;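 further: ratio of well median GFP fluorescence to mean of DMSO wells on the plate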
MEP2-GFP yeast: modulators of MEP2-GFP levels in yeast, primary screen, S. cerevisiae, multiplex flow cytometry, MLPCN library. S. cerevisiae MEP2-GFP strain, 3 h; 100% = DMSO control level. GFP response vs DMSO, % at 10 µM. 330,000 tested, 0.51% active. AID 2016, 2009;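 active means GFP response versus DMSO above a set limit, roughly screen mean plus 3 SD, cut at about 180% in these data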;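 further: median GFP fluorescence of the barcode-gated MEP2-GFP cells per well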
LAP4-GFP MLPCN: modulators of LAP4-GFP expression in yeast, primary screen, S. cerevisiae, multiplex flow cytometry, MLPCN library. GFP response vs DMSO, % at 10 µM. 320,000 tested, 0.34% active. 3 h; median GFP as percent of DMSO wells;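 active means GFP response vs DMSO above a set limit, about the screen mean plus 3 SD, cut at about 150% in these data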
Efflux pump mplx: inhibitors of Candida efflux pumps in yeast, primary screen, S. cerevisiae, Nile Red, multiplex | S. cerevisiae Candida pump triplex | inhibition, % at 10 µM | 330,000 tested, 0.44% active | AID 485275, 2010;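 active means plate passing quality check with inhibition over a set limit, or well fluorescence over plate mean plus 4 SD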;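 further: Nile Red retained in pooled yeast measured as flow cytometry median fluorescence; higher means more Nile Red kept so more efflux inhibition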
RPL19A-GFP yeast: RPL19A-GFP expression modulators in yeast, primary screen, cell-based, S. cerevisiae, multiplex flow cytometry, MLPCN | S. cerevisiae RPL19A-GFP strain, 3 h; hits give low values | percent response vs DMSO, % at 10 µM | 330,000 tested, 0.3% active | AID 2025, 2009;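 active means percent response vs DMSO below 50%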;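 further: median channel GFP fluorescence of the barcoded RPL19A-GFP strain; lower means less RPL19A-GFP as with rapamycin TOR inhibition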
AGP1 TOR yeast: modulators of AGP1-GFP expression in yeast TOR pathway, primary screen, cell-based, multiplex flow cytometry, S. cerevisiae, MLPCN library; AID 2066, 2009; 320,000 tested, 0.02% active; 3 h; GFP as percent of DMSO wells; GFP response vs DMSO, % at 10 µM;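 active means GFP response relative to DMSO above a set limit, near screen average plus 3 SD, cut at about 150% in these data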;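 further: median GFP channel fluorescence of the gated AGP1 strain per well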
Cmpd fluor yeast: compound fluorescence in yeast efflux pump counter-screen; shares compounds with Efflux pump mplx; S. cerevisiae AD/pABC3, flow cytometry; fluorescence ratio to DMSO, % at 10 µM; 1,700 tested, 4% active;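 active means fluorescence ratio to DMSO above its plate's cutoff, the plate mean ratio plus 5 SD, cut at about 210% in these data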;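 further: unstained yeast with no Nile Red so the signal is compound autofluorescence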
Mdr1 pump inh: inhibitors of Candida albicans Mdr1 efflux, confirmation, flow cytometry, singleplex, Cherry Pick1 set; shares compounds with Efflux pump mplx; S. cerevisiae AD/CaMDR1, Nile Red efflux; inhibition, % at 10 µM; 1,700 tested, 1% active; in the data active means inhibition above about 26%;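 further: higher means more Nile Red retained so more efflux inhibition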
CaCdr2 efflux inh: inhibitors of Candida albicans Cdr2 efflux pump, confirmation, S. cerevisiae AD/CaCDR2, flow cytometry, cherry pick 1, singleplex | Nile Red retention | shares compounds with Efflux pump mplx | 1,700 tested, 4% active | Nile Red retention ratio vs DMSO, % at 10 µM; in the data active means Nile Red retention ratio vs DMSO above about 190%;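 further: higher ratio means more blocking of Cdr2 efflux of the dye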
CaCdr1 efflux inh: inhibitors of Candida albicans Cdr1 efflux pump, confirmation, S. cerevisiae AD/CaCDR1, flow cytometry, cherry pick 1, singleplex; Nile Red efflux; 1,700 tested, 1% active; inhibition, % at 10 µM; shares compounds with Efflux pump mplx;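 active means inhibition above the screen-wide mean plus twice its standard deviation, cut at about 32% in these data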
Numbers stand for hits; i = inactive; nt = no result shown.

SMILES	CIT2-GFP yeast	MEP2-GFP yeast	LAP4-GFP MLPCN	Efflux pump mplx	RPL19A-GFP yeast	AGP1 TOR yeast	Cmpd fluor yeast	Mdr1 pump inh	CaCdr2 efflux inh	CaCdr1 efflux inh
Cc1ccc(NC(=S)NC(=O)c2ccccc2)cc1NC(=S)NC(=O)c1ccccc1	i	i	i	0.7	i	i	i	i	i	i
COC(=O)C1=C(C)N(c2cc(C)cc(C)c2)/C(=C/c2ccc(O)cc2)C1=O	i	i	i	0.7	i	i	i	i	i	i
Nc1ncc2c(n1)-c1cc(Cl)ccc1SC2	i	i	i	0.6	i	i	i	i	i	i
COc1cc(OC)c(OC)cc1/C=N/NC(=O)C[n+]1ccccc1	i	i	i	7.6	i	i	i	i	i	i
CCC1=C(OC(=O)N(CC)CC)N2C(=O)OC(=NCCc3c[nH]c4ccccc34)[C@]2(Cc2ccccc2)[C@H]2C1=CC[C@H]1C(=O)N(CC)C(=O)[C@H]12	i	i	i	39	i	i	i	i	i	i
Cc1nc(C(=O)Nc2ccc(Cl)cc2Cl)nn1-c1cc(OC(C)C)c(Cl)cc1Cl	i	i	i	1.3	i	i	i	i	i	i
O=C(NCCCN1CCc2ccccc2C1)C1CCN(S(=O)(=O)N2CCC3(CC2)OCCO3)CC1	i	i	i	i	i	i	nt	nt	nt	nt
Cc1ccc(NC(=O)CN(C)C(=O)c2cccc(Br)c2)cc1	i	i	i	i	i	i	nt	nt	nt	nt
O=C(O)Cn1cc(/C=C/[N+](=O)[O-])c2ccccc21	i	i	i	i	i	i	nt	nt	nt	nt
Cc1c(NC(=O)C(C)OC(=O)c2ccc(NC(=O)CC#N)cc2)c(=O)n(-c2ccccc2)n1C (configuration not stated)	i	i	i	i	i	i	nt	nt	nt	nt
Cc1ccc(S(=O)(=O)N(CC(=O)Nc2ccc(C)cc2C)C(=O)N2CCN(C)CC2)cc1	i	i	i	i	i	i	nt	nt	nt	nt
Cc1ccc(-c2nc(CSCC(=O)N3CCN(c4ccccn4)CC3)c(C)o2)cc1	i	i	i	i	i	i	nt	nt	nt	nt
Cc1ccc(C)c(S(=O)(=O)Nc2ccc(C(=O)N3CCC3)cc2)c1	i	i	i	i	i	i	nt	nt	nt	nt
NNc1nnc2c3cc(F)ccc3n(CCc3ccccc3)c2n1	i	i	i	i	i	i	nt	nt	nt	nt
O=C(CSc1ccccc1)Nc1ccc(-c2nc3ccccc3[nH]2)cc1	i	i	i	i	i	i	nt	nt	nt	nt
CN(C(=O)c1ccc(NC(=O)c2ccco2)cc1)c1ccccc1	i	i	i	i	i	i	i	i	i	i
CN1CCN(S(=O)(=O)c2ccc(NC(=O)C3CCCCC3)cc2)CC1	i	i	i	i	i	i	nt	nt	nt	nt
NC(=O)c1c(NC(=O)Cn2nc(C(=O)O)c3ccccc3c2=O)sc2c1CCC2	i	i	i	i	i	i	nt	nt	nt	nt
O=C(c1cccc(S(=O)(=O)N2CCOCC2)c1)N1CCCCCC1	i	i	i	i	i	i	nt	nt	nt	nt
COC(=O)c1c(NC(=O)CSc2nnc(Cn3nnc4ccccc43)n2C)sc(C)c1C	i	i	i	i	i	i	nt	nt	nt	nt
